Measurements reported in PubChem BioAssay AID1159580 (chemical genetic matrix, 2015).
About 2,000 (36%) of roughly 5,500 compounds were called active. Roughly 18% stayed inconclusive and do not appear here. The list shows a part of the results. Unmarked numbers belong to inactive results. Cut-off read from the data, not from the text of the source: active = normalized growth mostly below about 0.91 (no sharp cut-off); inconclusive = no clear call, values can overlap the other calls; inactive = mostly above about 0.92.

Test: chemical genetic growth profiling, strain panel (AID 1159580);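 note: tested at 20 µM; growth read once vehicle control cultures reached saturation at 30 °C; 1 = growth at the plate median or of vehicle wells; lower values mean less growth of the strain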
Settings: growth OD
[1] = S. cerevisiae deletion strains, locus YAL040C, strain CLN3, hits give low values
[2] = S. cerevisiae deletion strains, locus YCL061C, strain MRC1 (second series), hits give low values
[3] = S. cerevisiae deletion strains, locus YDR150W, strain NUM1, hits give low values
[4] = S. cerevisiae deletion strains, locus YDR363W, strain ESC2, hits give low values
[5] = S. cerevisiae deletion strains, locus YER002W, strain NOP16, hits give low values
[6] = S. cerevisiae deletion strains, locus YGR229C, strain SMI1, hits give low values
[7] = S. cerevisiae deletion strains, locus YJR075W, strain HOC1, hits give low values
[8] = S. cerevisiae deletion strains, locus YMR307W, strain GAS1, hits give low values
[9] = S. cerevisiae deletion strains, locus YNL175C, strain NOP13, hits give low values
[10] = S. cerevisiae deletion strains, locus YNL197C, strain WHI3, hits give low values
[11] = S. cerevisiae deletion strains, locus YNL224C, strain SQS1, hits give low values
[12] = S. cerevisiae deletion strains, locus YNL322C, strain KRE1, hits give low values
[13] = S. cerevisiae deletion strains, locus YOR083W, strain WHI5 (second series), hits give low values
[14] = S. cerevisiae deletion strains, locus YPL055C, strain LGE1, hits give low values
[15] = S. cerevisiae deletion strains, locus YPL241C, strain CIN2, hits give low values
[16] = S. cerevisiae deletion strains, locus YAL013W, strain DEP1, hits give low values

For CCCCNc1c(C(=O)OCC)c(C)nc2c1cnn2CC, which normalized growth [1] is on record?
Its normalized growth is 0.933.

What about the normalized growth [2] of the same compound?
The normalized growth was 0.998.

And the normalized growth [3]?
The normalized growth was 0.999.

What about the normalized growth [4] of the same compound?
The normalized growth was 1.01.

What about the normalized growth [5] of the same compound?
The normalized growth was 0.998.

And the normalized growth [6]?
Its normalized growth is 1.01.

What about the normalized growth [7] of the same compound?
Its normalized growth is 1.01.

And the normalized growth [8]?
Its normalized growth is 0.998.

What about the normalized growth (S. cerevisiae deletion strains, locus YNL128W, strain TEP1, hits give low values) of the same compound?
The normalized growth was 0.959.

And the normalized growth [9]?
Its normalized growth is 0.941.

What about the normalized growth [10] of the same compound?
The normalized growth was 0.947.

And the normalized growth [11]?
The normalized growth was 0.951.

What about the normalized growth [12] of the same compound?
Its normalized growth is 1.

And the normalized growth [13]?
Its normalized growth is 0.845 (active).

What about the normalized growth [14] of the same compound?
The normalized growth was 1.01.

And the normalized growth [15]?
Its normalized growth is 0.993.

With CCOC(=O)c1cnc2cc(C)nn2c1C as the compound, how does the normalized growth [16] read?
Its normalized growth is 0.994.

What about the normalized growth (S. cerevisiae deletion strains, locus YBR229C, strain ROT2, hits give low values) of the same compound?
The normalized growth was 0.994.

And the normalized growth (S. cerevisiae deletion strains, locus YCL061C, strain MRC1, hits give low values)?
The normalized growth was 0.999.

What about the normalized growth (S. cerevisiae deletion strains, locus YDL101C, strain DUN1, hits give low values) of the same compound?
Its normalized growth is 0.997.

What about the normalized growth [3] of the same compound?
The normalized growth was 0.964.

And the normalized growth (S. cerevisiae deletion strains, locus YEL061C, strain CIN8, hits give low values)?
The normalized growth was 0.997.

And the normalized growth (S. cerevisiae deletion strains, locus YGR078C, strain PAC10, hits give low values)?
The normalized growth was 1.

What about the normalized growth [6] of the same compound?
Its normalized growth is 0.983.

What about the normalized growth (S. cerevisiae deletion strains, locus YHR030C, strain SLT2, hits give low values) of the same compound?
Its normalized growth is 0.986.

What about the normalized growth (S. cerevisiae deletion strains, locus YHR087W, strain rtc3, hits give low values) of the same compound?
The normalized growth was 1.01.

And the normalized growth (S. cerevisiae deletion strains, locus YJL187C, strain SWE1, hits give low values)?
The normalized growth was 1.01.

And the normalized growth (S. cerevisiae deletion strains, locus YJR043C, strain POL32, hits give low values)?
The normalized growth was 1.01.

And the normalized growth [7]?
Its normalized growth is 0.998.

And the normalized growth (S. cerevisiae deletion strains, locus YKL190W, strain CNB1, hits give low values)?
The normalized growth was 0.992.

What about the normalized growth (S. cerevisiae deletion strains, locus YLR039C, strain RIC1, hits give low values) of the same compound?
Its normalized growth is 0.987.

And the normalized growth (S. cerevisiae deletion strains, locus YLR058C, strain SHM2 (second series), hits give low values)?
The normalized growth was 1.

And the normalized growth (S. cerevisiae deletion strains, locus YLR085C, strain ARP6, hits give low values)?
The normalized growth was 0.944.

What about the normalized growth (S. cerevisiae deletion strains, locus YLR262C, strain YPT6, hits give low values) of the same compound?
The normalized growth was 0.99.

And the normalized growth (S. cerevisiae deletion strains, locus YML094W, strain GIM5, hits give low values)?
Its normalized growth is 0.953.

What about the normalized growth (S. cerevisiae deletion strains, locus YMR219W, strain ESC1, hits give low values) of the same compound?
Its normalized growth is 0.991.

And the normalized growth (S. cerevisiae deletion strains, locus YMR263W, strain SAP30, hits give low values)?
The normalized growth was 1.

What about the normalized growth (S. cerevisiae deletion strains, locus YNL298W, strain CLA4 (second series), hits give low values) of the same compound?
The normalized growth was 0.996.

And the normalized growth [12]?
Its normalized growth is 0.994.

What about the normalized growth (S. cerevisiae deletion strains, locus YNR030W, strain Alg12, hits give low values) of the same compound?
Its normalized growth is 0.981.

What about the normalized growth (S. cerevisiae deletion strains, locus YOL006C, strain TOP1, hits give low values) of the same compound?
Its normalized growth is 0.965.

What about the normalized growth [14] of the same compound?
The normalized growth was 0.909.

What about the normalized growth [15] of the same compound?
The normalized growth was 0.956.

What about the normalized growth (S. cerevisiae deletion strains, locus YPR135W, strain CTF4, hits give low values) of the same compound?
The normalized growth was 1.01.

What about the normalized growth (S. cerevisiae strains, strain wild type, hits give low values) of the same compound?
The normalized growth was 0.991.

Which results are given for CCOC(=O)c1cnc2c(cnn2CC)c1NN=C(C)C?
normalized growth [16]: 0.918; normalized growth [1]: 1.01; normalized growth [2]: 0.943 (active); normalized growth [4]: 0.918; normalized growth [5]: 0.959; normalized growth [6]: 0.76 (active); normalized growth [8]: 0.856 (active); normalized growth (S. cerevisiae deletion strains, locus YNL153C, strain GIM3, hits give low values): 0.909; normalized growth [9]: 0.961; normalized growth [10]: 0.976; normalized growth [11]: 0.97; normalized growth [13]: 0.844 (active); normalized growth [14]: 0.966; normalized growth [15]: 0.964
